The results in this text go back to PubChem BioAssay AID1259422 (The Scripps Research Institute Molecular Screening Center, 2018).

Each structure is given as a SMILES string. Hit rate of the full screen: of about 640,000 compounds, about 9,300 (1.5%) were called active. Cut-off read from the data, not from the text of the source: active = inhibition above about 32%; inactive = the rest. The entries come from a sample that favours actives as a whole.

This test can be described thus: TEAD-YAP interaction inhibition, primary screen, TEAD-YAP interaction inhibitor project, luminescence, HEK-TIYL cells (AID 1259422).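 Note: 0% = median of test compound wells and 100% = reference inhibitor wells.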 Particulars: TEAD-Gal4/YAP UAS-luciferase luminescence, at 9.12 µM, hits give high values.
For orientation: inhibition means the relative decrease from the control value, in per cent. Consider `Cc1cccc(C(=O)NCc2nnc(SCC(=O)N3N=C(c4cccs4)CC3c3ccc(F)cc3)n2C)c1` (stereo not given), for which the inhibition was 10.4% (inactive).

As to `CN(C)c1nc(N)nc(CSc2nnnn2-c2cccc3ccccc23)n1`, the inhibition is 35.1% (active).

Take `c1ccc(-c2ncn[nH]2)c(Nc2ccnc(Nc3ccc(N4CCOCC4)cc3)c2)c1`: the inhibition is 44% (active).

For `CCSCCOC(=O)C1=C(C)NC2=C(C(=O)CC(c3cccs3)C2)C1c1ccsc1` (stereo not given), the inhibition was 1.93% (inactive).

Regarding `O=C(COc1coc(CN2CCN(c3ccccc3F)CC2)cc1=O)N1CCCCCC1`, the inhibition was -0.51% (inactive).

Turning to `CCc1ccc(-c2nc3cc(NC(=O)c4ccc(Cl)cc4)ccc3o2)cc1`, the inhibition is 7.97% (inactive).

For `Cc1cc(/C=C2/NC(=O)NC2=O)c(C)n1-c1ccc(Cl)cc1`, the inhibition was 4.42% (inactive).

Take `O=C(Cn1cnc2ccccc21)N/N=C/c1ccc(Cl)c(Cl)c1`: the inhibition is 1.91% (inactive).

Consider `C/C(=N\NC(=O)c1nnn(-c2nonc2N)c1C)c1ccc(Cl)c(Cl)c1`, for which the inhibition was -6.68% (inactive).

As to `Cc1ccc(/C=C2/SC(=Nc3ccccc3Cl)NC2=O)cc1`, the inhibition was 37.2% (active).

As for `Cn1nccc1-c1cc(F)cc(-c2ccnc(Nc3ccc(-n4cnc(N5CCOCC5)n4)cc3)n2)c1`, the inhibition was 9.9% (inactive).

Take `Nc1cccc(-c2nc(NCCO)c3ncn(-c4ccccc4)c3n2)c1`: the inhibition was 31.7% (inactive).

`N=C1c2ccccc2CN1NC(=O)c1ccccc1-n1cccc1`: the inhibition is 11.5% (inactive).

As to `CC(=O)Nc1ccc(Nc2cc(C)nc(-n3nc(C)cc3C)n2)cc1`, the inhibition is 36% (active).

Regarding `CC(C)CCNS(=O)(=O)c1ccc2[nH]c3nc4nc(-c5ccc(Br)cc5)cn4nc3c2c1`, the inhibition was 6.91% (inactive).

In the case of `COCCC(=O)NC(C)c1nnc2n1CCN(Cc1ccc(C)cc1)CC2` (stereo not given), the inhibition was 10.5% (inactive).

Turning to `CS(=O)(=O)c1ncc(Cl)c(C(=O)Nc2ccc(Cl)c(C(F)(F)F)c2)n1`, the inhibition was 51% (active).

With `CC(=O)c1c(C)[nH]c(C(=O)Nc2ccc(Cl)c(C(F)(F)F)c2)c1C`, the inhibition is 3.78% (inactive).

Regarding `COc1ccc(-c2nc(Nc3cc(OC)c(OC)c(OC)c3)c3[nH]cnc3n2)cc1`, the inhibition was 54% (active).

For `COc1cc(C(=O)N/N=C/c2cccs2)cc(OC)c1OC`, the inhibition was 61.3% (active).

As to `Cc1cc2c(cc1C)NC(c1cccc3ccccc13)C1=C(CC(C)(C)CC1=O)N2` (stereo not given), the inhibition is -9.75% (inactive).

With `Cc1c(Cl)cccc1NC(=O)c1sc2nc3c(cc2c1N)C(=O)CCC3`, the inhibition is 41.4% (active).

For the compound `CC1CCc2sc(NC(=O)c3ccccc3F)c(C#N)c2C1` (stereo not given), the inhibition is -31.8% (inactive).

Regarding `O=C(O)CCC(=O)N1CCC(c2nc3ccc(Cl)cc3[nH]2)CC1`, the inhibition is 1.09% (inactive).

Take `O=C(N/N=C/c1c(O)ccc2ccccc12)c1cc([N+](=O)[O-])cc([N+](=O)[O-])c1`: the inhibition is 3.24% (inactive).

Turning to `COc1cccc(OCC(=O)N2CCC3(CC2)OCc2ccccc2O3)c1`, the inhibition was -8.9% (inactive).

For `Cc1cccc2c1[nH]c1nc(N/N=C\c3ccc(O)cc3)nnc12`, the inhibition was -16.6% (inactive).

On to `CNC(=O)c1cc(F)ccc1Nc1cc(Nc2ccc(NC(C)=O)cn2)ncc1C(F)(F)F`, for which the inhibition is 84.8% (active).

With `O=C(NCc1ccccc1)c1csc(Nc2ncccn2)n1`, the inhibition was 5.56% (inactive).

For the compound `CC(=O)c1cc(Cl)cc(Cl)c1O`, the inhibition was -4.24% (inactive).

On to `CCNC(=O)CCc1nc(-c2cccc(C)c2)no1`, for which the inhibition is -13.2% (inactive).

In the case of `COc1cc(Nc2nc(NCc3cccnc3)nc3c2ncn3-c2ccsc2)cc(OC)c1OC`, the inhibition is 0.91% (inactive).

`CC(=O)c1c(C)oc2c1cc(NS(=O)(=O)c1ccc(C)cc1)c1ccccc12`: the inhibition was 62.9% (active).

In the case of `COc1ccccc1NC(=O)NC(CC(=O)O)c1ccc(C)cc1` (stereo not given), the inhibition was 3.42% (inactive).

Take `CC(C)N(CCNC(=O)c1ccnc(Nc2ccc(C(F)(F)F)cc2)c1)C(C)C`: the inhibition was -16% (inactive).

As for `Cc1nc2c3ccccc3n3c(CCCC(=O)NCc4cccnc4)nnc3n2n1`, the inhibition was -0.28% (inactive).

On to `O=C(CO/N=C/c1ccccc1)N=Nc1c(O)[nH]c2ccccc12`, for which the inhibition is 5.66% (inactive).

As for `CC(C)c1nnc(NC(=O)CCN2C(=O)C3C4C=CC(C4)C3C2=O)s1` (stereo not given), the inhibition was -6.27% (inactive).

As to `O=C(O)CCNCCC(=O)c1ccccc1`, the inhibition was -12.1% (inactive).

Turning to `Cc1nn2c(NCc3ccncc3)c3c(nc2c1-c1ccccc1)CCC3`, the inhibition was -22.7% (inactive).

For `Oc1ccc(CCNc2nc(Nc3ccncn3)nc3c2ncn3Cc2ccc(C(F)(F)F)cc2)cc1`, the inhibition was -4.85% (inactive).

As for `CC(=O)c1ccc(NC(=O)c2sc3nc4n(c(=O)c3c2C)CCCCC4)cc1`, the inhibition was -3.85% (inactive).

Take `Cc1ccc(/C=C2/SC(=O)N(CCC(=O)O)C2=O)cc1`: the inhibition is 19.7% (inactive).

In the case of `Cc1cc(NC(=O)c2c(F)cccc2Cl)ccc1N1CCCCC1=O`, the inhibition was -2.91% (inactive).

For `CCCN1C(=O)c2ccccc2NC1c1ccc(O)c(OC)c1` (stereo not given), the inhibition is 45.1% (active).

With `CN(CCC(=O)Nc1cccc(F)c1)Cc1ccccc1`, the inhibition is 2.01% (inactive).

In the case of `O=C(/C=C\c1ccccc1)Nc1cc2ccccc2cc1NC(=O)/C=C/c1ccccc1`, the inhibition was -0.29% (inactive).

In the case of `CCOC(=O)C1=C(C)N=c2s/c(=C\c3ccc(-c4ccc([N+](=O)[O-])cc4OC)o3)c(=O)n2C1c1ccccc1` (stereo not given), the inhibition was -12.5% (inactive).

Regarding `O=C(O)CCN1C(=O)/C(=C\c2ccc(C(=O)O)cc2)SC1=S`, the inhibition is -5.44% (inactive).

As for `O=C(c1ccco1)N1CCN(c2nccn3c(-c4cccc(O)c4)cnc23)CC1`, the inhibition was -3.76% (inactive).

On to `COCC1CCN(C(=O)c2cc(COc3ccc4ncccc4c3)on2)C1` (stereo not given), for which the inhibition is 30.8% (inactive).

Consider `COC1CCN(c2nc(CN3CCCC3c3nccs3)nc3ccc(Cl)cc23)CC1` (stereo not given), for which the inhibition was 42.9% (active).

Regarding `CC(=O)Nc1nc2cc([N+](=O)[O-])c(C)cc2s1`, the inhibition is -21.7% (inactive).

As to `C=CCNC(=O)C1CCCN(S(=O)(=O)c2ccc(F)cc2)C1` (stereo not given), the inhibition is 1.52% (inactive).

Take `O=C(Cc1ccsc1)N1CCC[C@@H]2CN(C/C=C/c3ccccc3)CC[C@H]21`: the inhibition was -4.71% (inactive).

With `CC(=O)Oc1ccc(/C=C2\N=C(c3ccccc3F)OC2=O)cc1`, the inhibition is -4.17% (inactive).

Turning to `S=C(Nc1nc2ccccc2[nH]1)Nc1nc2ccccc2[nH]1`, the inhibition was -3.78% (inactive).

Take `Cc1ccc2nc(-c3ccc(NC(=O)CCl)cc3)sc2c1`: the inhibition is 32% (active).

Regarding `COC(=O)c1c(NC(=O)c2cc3ccccc3oc2=O)sc2c1CCCC2`, the inhibition was -7.92% (inactive).

As to `Cc1ccc(S(=O)(=O)N(CC(=O)N2CCCC2)c2ccc(Cl)cc2C)cc1`, the inhibition is 2.4% (inactive).
